Active and inactive are the calls of the source.
Legend:
[1] = optical density shifts of acrAB sulA E. coli – strain DRC41, OD650, 48 h, E. coli filamentation inducer project, primary screen (AID 1152); conditions: higher = more signal, called active from +8 up or from −8 down;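 note: E. coli MC1000 strain DRC41 lacking acrAB efflux pump and sulA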
[2] = probe aLefty1 binding on compound microarray – biochemical, small-molecule microarray, 635/667 nm fluorescence, primary screen (AID 1153); conditions: higher = more signal;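 note: score merges spot fluorescence with signal-to-noise ratio from the scanned slide images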
[3] = plasmodial surface anion channel blockers, osmotic lysis – cell-based, P. falciparum Indochina, OD700, 1 h, primary screen (AID 1154); conditions: P. falciparum Indochina infected RBC osmotic lysis, higher = more signal, called active from +8 up or from −8 down
[4] = plasmodial surface anion channel blockers, osmotic lysis – cell-based, P. falciparum Indochina, OD700, 2 h, primary screen (AID 1155);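 note: lysis reports solute entry through the parasite surface anion channel PSAC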; conditions: P. falciparum Indochina infected erythrocytes, higher = more signal, called active from +8 up or from −8 down
[5] = changes in parasitized red cell lysis, either direction – P. falciparum Indochina, OD700, 3 h, PSAC antagonist project, primary screen (AID 1156); conditions: P. falciparum-infected erythrocytes, osmotic lysis, higher = more signal, called active from +8 up or from −8 down
[6] = plasmodial surface anion channel blockers, osmotic lysis – cell-based, P. falciparum Indochina, OD700, 18 h, primary screen (AID 1157); conditions: P. falciparum Indochina infected erythrocytes, osmotic lysis OD700, 18 h; higher = more signal, called active from +8 up or from −8 down
[7] = S6 kinase pathway phospho-S6 level changes – cell-based, A549, cytoblot, luminescence, serum-stimulated, primary screen (AID 1158); conditions: 5 h, higher = more signal;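 note: serum-stimulated A549 lung adenocarcinoma cells; signal is phosphorylated S6 detected by cytoblot immunostaining with HRP secondary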
[8] = biological target: NADPH oxidase 2 (Homo sapiens) (UniProt P04839); experiment: compounds shifting NOX2 Amplex Red fluorescence – cell-based, HEK293-NOX2, PMA-stimulated, NOX inhibitor project, primary screen (AID 1159); conditions: 45 min, higher = more signal, called active from +8 up or from −8 down; note: test concentration not given here
[9] = biological target: NADPH oxidase 4 (Homo sapiens) (UniProt Q9NPH5); experiment: compounds shifting NOX4 Amplex Red fluorescence – cell-based, HEK293-NOX4, tetracycline-induced, NOX inhibitor project, primary screen (AID 1160); conditions: HEK293-NOX4, Amplex Red H2O2 fluorescence, 45 min; higher = more signal, called active from +8 up or from −8 down
[10] = biological target: NADPH oxidase 5 (Homo sapiens) (UniProt Q96PH1); experiment: compounds shifting NOX5 Amplex Red fluorescence – cell-based, HEK293-NOX5, NOX inhibitor project, primary screen (AID 1161); conditions: HEK293-NOX5, ionomycin, 45 min, higher = more signal
[11] = compound effects on lung adenocarcinoma cell viability – A549, calcein-AM fluorescence, 48 h, basal, profiling panel (AID 1162); conditions: higher = more signal; note: test concentration not given here
[12] = compound effects on differentiated 3T3-L1 adipocyte viability – cell-based, 3T3-L1 adipocytes, calcein-AM fluorescence, 48 h, basal, profiling panel (AID 1163); conditions: 3T3-L1 adipocytes viability, higher = more signal; note: test concentration not given here
[13] = compound effects on hepatocellular carcinoma cell viability – HepG2, calcein-AM fluorescence, 48 h, basal, profiling panel (AID 1164); conditions: higher = more signal; note: test concentration not given here
[14] = compound effects on multiple myeloma cell viability – MM1S, calcein-AM fluorescence, 48 h, basal, profiling panel (AID 1165); conditions: higher = more signal; note: test concentration not given here
[15] = calcein-AM signal in unstimulated myeloma cells – cell-based, calcein-AM fluorescence, 48 h, PK04 Diversity Set, profiling panel (AID 1166); conditions: RPMI8226 myeloma viability, higher = more signal;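 note: cells grown under basal conditions without added stimulus; test concentration not given here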
[16] = JC-1 mitochondrial signal, unstimulated HepG2 cells – cell-based, JC-1 fluorescence, 24 h, 100 nL compound, profiling panel (AID 1167); conditions: HepG2 mitochondrial potential, higher = more signal; note: test concentration not given here
[17] = JC-1 mitochondrial signal, unstimulated adipocytes – cell-based, JC-1 fluorescence, 3T3-L1 adipocytes, 24 h, 100 nL compound, profiling panel (AID 1168); conditions: JC-1 mitochondrial fluorescence, higher = more signal, called active from +8 up or from −8 down; note: test concentration not given here
[18] = JC-1 mitochondrial signal, unstimulated myeloma cells – cell-based, JC-1 fluorescence, RPMI8226, 24 h, 100 nL compound, profiling panel (AID 1169); conditions: JC-1 mitochondrial potential fluorescence, higher = more signal; note: test concentration not given here
[19] = JC-1 mitochondrial signal, unstimulated MM1S myeloma – cell-based, JC-1 fluorescence, 24 h, 100 nL compound, profiling panel (AID 1170); conditions: MM1S mitochondrial potential, higher = more signal; note: test concentration not given here
[20] = resazurin metabolic signal in A549 cells – cell-based, resazurin fluorescence, 24 h, PK04 Diversity Set, profiling panel (AID 1171); conditions: A549 viability, higher = more signal, called active from +8 up or from −8 down; note: test concentration not given here

Chain of NADPH oxidase 5 (Homo sapiens) (Q96PH1 whole entry, looked up): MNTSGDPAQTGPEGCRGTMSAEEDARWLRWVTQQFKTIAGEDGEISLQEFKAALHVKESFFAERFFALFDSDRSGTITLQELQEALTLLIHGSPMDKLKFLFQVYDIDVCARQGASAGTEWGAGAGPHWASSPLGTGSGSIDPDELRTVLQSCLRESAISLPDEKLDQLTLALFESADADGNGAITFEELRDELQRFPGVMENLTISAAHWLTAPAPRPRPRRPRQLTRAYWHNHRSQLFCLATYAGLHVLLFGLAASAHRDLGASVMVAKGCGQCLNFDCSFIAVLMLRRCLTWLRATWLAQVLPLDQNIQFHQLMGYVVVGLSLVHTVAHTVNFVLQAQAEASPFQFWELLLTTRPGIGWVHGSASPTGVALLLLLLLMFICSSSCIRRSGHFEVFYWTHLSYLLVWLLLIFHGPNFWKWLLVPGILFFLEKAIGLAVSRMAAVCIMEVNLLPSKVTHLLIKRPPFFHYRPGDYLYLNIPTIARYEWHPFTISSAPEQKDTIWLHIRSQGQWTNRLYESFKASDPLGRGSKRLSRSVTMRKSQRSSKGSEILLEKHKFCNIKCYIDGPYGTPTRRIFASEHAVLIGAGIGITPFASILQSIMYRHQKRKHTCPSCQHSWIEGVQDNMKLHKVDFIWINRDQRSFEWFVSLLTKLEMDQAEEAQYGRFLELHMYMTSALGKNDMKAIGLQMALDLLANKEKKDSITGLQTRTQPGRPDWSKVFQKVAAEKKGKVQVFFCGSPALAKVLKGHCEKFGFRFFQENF
Chain of NADPH oxidase 4 (Homo sapiens) (Q9NPH5 whole entry, looked up): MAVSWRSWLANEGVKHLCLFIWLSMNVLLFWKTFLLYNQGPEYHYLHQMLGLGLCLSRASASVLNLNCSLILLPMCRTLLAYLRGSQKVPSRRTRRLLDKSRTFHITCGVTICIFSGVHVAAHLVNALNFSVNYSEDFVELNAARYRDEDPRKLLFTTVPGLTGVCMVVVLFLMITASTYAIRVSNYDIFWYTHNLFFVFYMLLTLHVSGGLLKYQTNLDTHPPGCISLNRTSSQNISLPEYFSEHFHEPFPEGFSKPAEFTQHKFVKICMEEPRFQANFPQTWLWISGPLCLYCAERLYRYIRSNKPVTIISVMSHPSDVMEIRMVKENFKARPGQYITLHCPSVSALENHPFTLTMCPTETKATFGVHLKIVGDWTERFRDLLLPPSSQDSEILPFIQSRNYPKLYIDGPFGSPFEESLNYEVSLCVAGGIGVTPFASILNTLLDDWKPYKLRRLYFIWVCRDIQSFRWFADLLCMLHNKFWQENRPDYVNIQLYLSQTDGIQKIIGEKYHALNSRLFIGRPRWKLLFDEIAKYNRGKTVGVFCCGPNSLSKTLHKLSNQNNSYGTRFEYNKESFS
Chain of NADPH oxidase 2 (Homo sapiens) (P04839 whole entry, looked up): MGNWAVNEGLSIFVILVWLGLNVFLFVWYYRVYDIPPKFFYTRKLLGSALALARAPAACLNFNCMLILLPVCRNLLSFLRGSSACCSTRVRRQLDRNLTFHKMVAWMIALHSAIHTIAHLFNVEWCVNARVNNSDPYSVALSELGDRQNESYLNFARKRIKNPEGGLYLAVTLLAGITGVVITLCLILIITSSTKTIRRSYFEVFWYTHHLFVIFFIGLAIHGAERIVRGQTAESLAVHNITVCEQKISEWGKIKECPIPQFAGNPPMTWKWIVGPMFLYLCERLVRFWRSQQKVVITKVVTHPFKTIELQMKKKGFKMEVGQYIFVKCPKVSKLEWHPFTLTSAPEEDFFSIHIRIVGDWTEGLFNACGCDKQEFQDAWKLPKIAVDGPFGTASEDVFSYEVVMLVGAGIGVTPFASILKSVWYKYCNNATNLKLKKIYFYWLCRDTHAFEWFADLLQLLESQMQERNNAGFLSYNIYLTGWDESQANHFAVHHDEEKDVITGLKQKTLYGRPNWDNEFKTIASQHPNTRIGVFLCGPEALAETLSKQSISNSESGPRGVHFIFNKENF

SMILES | z-score [1] | composite z-score [2] | z-score [3] | z-score [4] | z-score [5] | z-score [6] | z-score [7] | z-score [8] | z-score [9] | z-score [10] | z-score [11] | z-score [12] | z-score [13] | z-score [14] | z-score [15] | z-score [16] | z-score [17] | z-score [18] | z-score [19] | z-score [20]
CC(C)[Si]1(C(C)C)O[C@@H](c2ccccc2)c2cc(-c3ccc(-c4ccc(Cl)c(Cl)c4)o3)nc(CCc3ccccc3)c21 | -0.792 (inactive) | -0.0428 | 3.36 (inactive) | 0.652 (inactive) | -0.443 (inactive) | -0.0811 (inactive) | -0.507 | 0.903 (inactive) | 0.928 (inactive) | 0.44 | -0.516 | -0.694 | 0.433 | -3.02 | -3.72 | -1.95 | -1.72 (inactive) | -0.965 | -1.91 | -0.748 (inactive)
O=C1C[C@@](C(=O)O)(c2ccc([N+](=O)[O-])cc2)[C@@H](c2ccc(CO)cc2I)N1CC12CC3CC(CC(C3)C1)C2 | -0.455 (inactive) | 0.271 | 27.4 (active) | 22.3 (active) | 3.79 (inactive) | 2.73 (inactive) | -0.429 | 1.11 (inactive) | -0.681 (inactive) | 1.72 | -1.27 | -1.05 | -4.72 | -3.8 | -4.35 | -2.54 | -1.28 (inactive) | -0.811 | -2.41 | -1.77 (inactive)
C=CCC(OC(C)=O)[C@@H]1[C@@H](N(Cc2ccc(-c3cccc(C(F)(F)F)c3)o2)C(=O)c2ccc(C)cc2)c2cc(OCCCO)ccc2N1C(=O)c1ccc2ccccc2n1 (stereo not given in full) | 1.55 (inactive) | 0.235 | 1.97 (inactive) | 0.435 (inactive) | -0.225 (inactive) | 0.0644 (inactive) | -0.218 | -0.0312 (inactive) | 0.95 (inactive) | 2.06 | 1.03 | 0.27 | 1.91 | -0.0472 | -0.526 | 2.67 | -0.351 (inactive) | 0.962 | -0.165 | 0.16 (inactive)
O=C(NCCN1CCOCC1)[C@@H]1c2ccccc2C(=O)N(Cc2cc(F)cc(C(F)(F)F)c2)[C@H]1c1ccc(CO)cc1 | -0.61 (inactive) | -0.0492 | 3.37 (inactive) | 0.298 (inactive) | 0.884 (inactive) | 0.0839 (inactive) | -0.287 | 1.44 (inactive) | 1.12 (inactive) | 2 | 1.22 | 0.767 | 1.2 | 0.34 | -0.671 | 1.97 | 0.13 (inactive) | 0.738 | -0.119 | 0.935 (inactive)
CO[C@H]1O[C@H](CO)[C@@H](OC(=O)Nc2cccc(F)c2)[C@H](OC(=O)Nc2ccccc2-c2ccccc2)[C@@H]1OC(=O)Nc1ccccc1-c1ccccc1 | 0.538 (inactive) | 0.257 | 3.1 (inactive) | 2.23 (inactive) | 0.346 (inactive) | 1.68 (inactive) | 0.0437 | -2.45 (inactive) | -0.551 (inactive) | -0.608 | -2.35 | 0.63 | -1.85 | -2.28 | -2.37 | -0.27 | 0.827 (inactive) | -0.877 | -1.38 | -2.79 (inactive)
COC(=O)c1c2oc(c1C(=O)OC)C(=O)N[C@H](Cc1ccccc1)Cn1nncc1C1(CCCCC1)NC(=O)N[C@H](CO)CC2 | 1.74 (inactive) | -0.237 | 5.12 (inactive) | 1.58 (inactive) | 0.52 (inactive) | 0.628 (inactive) | 0.14 | -2.86 (inactive) | -2.14 (inactive) | -3.47 | 0.876 | 0.0786 | 0.8 | -1.1 | 0.358 | 3.8 | -0.413 (inactive) | -0.65 | -0.936 | 0.286 (inactive)
O=C1OCC=C[C@H]2OC34C=CCN(c5ccc6ccccc6c5)C(=O)[C@H]3N(CCO)C(=O)[C@@H]4[C@@H]12 (stereo not given in full) | -0.773 (inactive) | 0.235 | 1.33 (inactive) | 0.796 (inactive) | 0.547 (inactive) | 0.552 (inactive) | -0.572 | 1.53 (inactive) | 1.05 (inactive) | 1.46 | 0.594 | -0.355 | 0.379 | -0.102 | -0.29 | -0.542 | -0.252 (inactive) | 1.02 | -0.161 | -0.0805 (inactive)
C=CCNC(=O)[C@@H]1[C@H]2C(=O)O[C@H](c3ccccc3)[C@H](c3ccccc3)N2[C@H](c2ccccc2OCCO)[C@@]12C(=O)N(C(=O)OCCOC)c1ccc(C#CCC(C(=O)OC)C(=O)OC)cc12 | 0.0535 (inactive) | 1.51 | 1.78 (inactive) | 0.931 (inactive) | 0.222 (inactive) | 0.506 (inactive) | 0.273 | 0.793 (inactive) | 0.966 (inactive) | 1.07 | 0.136 | -0.609 | -0.592 | -0.794 | -1.57 | 0.408 | 0.618 (inactive) | -0.802 | -1.35 | 1.31 (inactive)
C=CCN1C(=O)[C@@]2(O[C@@H](CCO)[C@H]([Si](C)(C)c3ccc(OC)cc3)[C@H]2C)c2cc(NC(C)=O)ccc21 | -0.149 (inactive) | 0.0429 | 23.7 (active) | 8.14 (active) | 0.502 (inactive) | 1.26 (inactive) | 0.0792 | -1.07 (inactive) | -0.0526 (inactive) | -0.391 | 0.103 | -0.213 | -0.411 | -1.36 | -1.56 | -0.96 | -0.296 (inactive) | -0.484 | -0.722 | -1.17 (inactive)
COCCCNC(=O)[C@@]1(C)c2ccccc2C(=O)N(Cc2ccccc2)[C@H]1c1ccc(CO)cc1 | -0.0509 (inactive) | 0.114 | 2.68 (inactive) | 0.179 (inactive) | 2.67 (inactive) | -0.487 (inactive) | 2.82 | -1.63 (inactive) | -2.44 (inactive) | -2.66 | 0.587 | 0.928 | -0.0853 | -0.174 | -2.12 | 0.548 | -1.39 (inactive) | -0.648 | -0.514 | 0.22 (inactive)
COCCCNC(=O)[C@]1(Cc2ccccc2N=[N+]=[N-])N=C(c2ccc(OCCCO)cc2)O[C@@H]1c1ccccc1CN=[N+]=[N-] | 0.871 (inactive) | 0.766 | 28.1 (active) | 21.2 (active) | 3.17 (inactive) | 2.71 (inactive) | 1.97 | -0.888 (inactive) | 0.4 (inactive) | -0.209 | -1.02 | 1.63 | -1.77 | -2.98 | -4.11 | 1.46 | -0.683 (inactive) | -1.2 | -0.495 | -1.2 (inactive)
[N-]=[N+]=Nc1ccccc1C[C@]1(C(=O)N2CCCCC2)N=C(c2ccc(OCCCO)cc2)O[C@H]1c1ccccc1N=[N+]=[N-] | -0.866 (inactive) | 0.568 | 30.1 (active) | 28.3 (active) | 2.73 (inactive) | 7.18 (inactive) | -0.359 | -2.39 (inactive) | 0.341 (inactive) | -1.08 | -0.0955 | 0.164 | -2.44 | -3.54 | -3.89 | -0.599 | -0.0935 (inactive) | -1.09 | -2.64 | -0.909 (inactive)
COCCCNC(=O)[C@@]1(Sc2ccc(C)cc2)CC(=O)N(Cc2ccccc2)[C@@H]1c1ccc(CO)cc1 | 0.186 (inactive) | -1.12 | 1.25 (inactive) | 0.505 (inactive) | 1.14 (inactive) | 0.107 (inactive) | -0.0519 | 0.462 (inactive) | 0.917 (inactive) | 0.162 | -0.837 | 0.0417 | -0.543 | -0.0185 | 0.381 | -0.658 | -0.265 (inactive) | 0.216 | -1.38 | 1.28 (inactive)
C=C(CCCC)C(=O)CC[C@@H](OC(=O)c1ccccc1-c1ccccc1C(=O)O)c1ccc(CO)o1 | -0.467 (inactive) | 0.379 | 1.6 (inactive) | 0.228 (inactive) | 1.19 (inactive) | 0.161 (inactive) | -0.946 | 1.35 (inactive) | -0.203 (inactive) | -0.475 | -0.64 | 0.498 | 0.102 | 0.227 | -0.91 | -1.24 | -0.26 (inactive) | 0.479 | -0.0259 | -0.476 (inactive)
[N-]=[N+]=Nc1ccccc1[C@@H]1OC(c2ccc(OCCCO)cc2)=N[C@]1(CCS(=O)(=O)c1ccccc1)C(=O)O | 0.604 (inactive) | 0.568 | 28.8 (active) | 24.4 (active) | 0.971 (inactive) | 4.63 (inactive) | -0.067 | -2.5 (inactive) | -0.0168 (inactive) | 0.778 | 0.926 | -0.149 | 0.846 | -0.57 | -1.47 | -3.18 | -1.07 (inactive) | -0.373 | -1.17 | 0.343 (inactive)
O=[N+]([O-])c1ccc(C[n+]2ccc(CCCO)cc2)o1 | -0.934 (inactive) | -0.0162 | 1.21 (inactive) | 0.331 (inactive) | 0.616 (inactive) | 0.377 (inactive) | 0.437 | 0.00328 (inactive) | -3.09 (inactive) | -0.4 | -0.38 | 1.01 | -0.405 | -0.41 | -2.35 | -1.07 | -0.266 (inactive) | -0.614 | 0.5 | -0.77 (inactive)

Source: PubChem BioAssay
